MazEF act: activators of E. coli MazEF toxin-antitoxin RNase, primary screen, biochemical, fluorescence, uHTS. FAM/BHQ RNA-DNA oligo cleavage fluorescence, 5 h. 0.32% of 350,000 active. Endoribonuclease toxin MazF (Escherichia coli (strain K12)), P0AE70. activation, % at 20 µM. AID 504720, 2011; in the data active = activation above about 50%
Target sequence (P0AE70 whole entry, looked up): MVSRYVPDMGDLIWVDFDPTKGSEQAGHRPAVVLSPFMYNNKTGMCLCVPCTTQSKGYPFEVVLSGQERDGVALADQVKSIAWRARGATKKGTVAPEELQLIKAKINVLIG
PfHsp40 yeast: rescue of yeast from PfHsp40 toxicity, primary screen, S. cerevisiae, ATP luminescence. growth rescue, % at 12.5 µM. S. cerevisiae expressing PfHsp40, growth rescue. 0.68% of 340,000 active; in the data active = growth rescue above about 28%, passing the limit was not always enough;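 note: yeast W303a lacking pdr1 and pdr3 grown in galactose medium; growth measured after three days at 30 °C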
PrP UTR inh: inhibition of PrP 5' UTR reporter expression | cell-based PrP 5' UTR mRNA reporter, plate reader | inhibition, % (test concentration not listed) | 0.35% of 340,000 active | AID 488862, 2010; in the data active = inhibition above about 52%; note: 0 = median of the neutral control wells
PrPC surface inh: inhibitors of human cell surface prion protein PrPC, primary screen, cell-based, TR-FRET; Major prion protein (Homo sapiens), P04156; inhibition, % at 13.8 µM; TR-FRET read-out; 0.43% of 370,000 active; in the data active = inhibition above about 24%; note: 0% = median of the test wells and 100% = reference compound wells
PriA SSB inh: inhibitors of Klebsiella pneumoniae PriA binding to SSB C-terminal tail, primary screen, biochemical, AlphaScreen | AlphaScreen SSBct-PriA binding, biotinylated peptide | PriA–SSB C-terminal tail interaction (Klebsiella pneumoniae) | 0.6% of 430,000 active | inhibition, % at 33 µM; in the data active = inhibition mostly above about 37%, no sharp cut-off; inactive = mostly below about 20%;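 note: plate controls were negative control peptide for no effect and reference peptide for full effect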
* = called active by the depositor; nt = no result shown; + = active, no number. An excerpt weighted towards active compounds, which were near 1.8% of everything screened.

SMILES	MazEF act	PfHsp40 yeast	PrP UTR inh	PrPC surface inh	PriA SSB inh
O=C(Nc1nc(-c2ccccn2)cs1)c1ccc(S(=O)(=O)N2CCOCC2)cc1	nt	nt	nt	nt	114.5*
CC(C)S(=O)(=O)c1cccc(C(=O)Nc2nnc(Cc3cccs3)o2)c1	nt	nt	nt	nt	41.0*
CCCN1CCCc2cc(CCNS(=O)(=O)c3cc(OC)ccc3OC)ccc21	nt	nt	nt	nt	43.0*
CCN(CC)c1ccc(C(=O)O)cc1	-11.6	-0.1	-11.3	1.4	-6.3
Nc1nc(N2CCOCC2)cc(=O)[nH]1	-2.5	-2.0	-10.2	3.2	-28.8
O=c1oc2ccccc2c(O)c1/C=C1\C=Nc2ccccc21	29.2	110.3*	-20.4	4.3	nt
COC(=O)c1ccc2cc(OC)cc([N+](=O)[O-])c2n1	-26.1	37.4*	-16.2	-3.7	-1.5
Cc1cc(=O)n2c(sc3ccccc32)c1C#N	5.1	0.4	-31.7	2.2	-2.0
CCOC(=O)c1cnc(=O)[nH]c1N	nt	nt	nt	nt	0.0
CC(=O)N1N=C(c2ccc([N+](=O)[O-])cc2)CC1c1ccccc1Cl (stereo not given)	1.3	0.6	-22.8	-28.2	45.2*
COc1ccc(OC)c2sc(N(CCCN3CCOCC3)C(=O)c3ccn(C)n3)nc12	nt	nt	nt	nt	-7.0
O=[N+]([O-])c1ccccc1/C=C\C=N\N1CCN(c2ccccc2)CC1	0.2	3.2	-26.8	4.0	nt
O=C(NC(c1ccccc1)c1cc(Cl)c2cccnc2c1O)c1cccnc1 (stereo not given)	nt	nt	nt	3.5	nt
COc1ccc(CC(=O)NNC2=Nc3cccc4cccc2c34)cc1	6.1	-0.6	0.4	0.0	-21.0
COc1ccccc1N1CCN(S(=O)(=O)CCN2C(=O)CCCC2=O)CC1	nt	nt	nt	nt	-17.0
C[C@@H]1CCCCO[C@@H](CN(C)Cc2ccc(Cl)c(Cl)c2)[C@@H](C)CN([C@H](C)CO)C(=O)c2cc(NC(=O)CCC(F)(F)F)ccc2O1	-0.5	nt	nt	-4.0	nt
COc1cc([N+](=O)[O-])c2nc(C=NNC(N)=S)ccc2c1	-2.6	-1.1	-8.8	-18.8	-11.4
O=C(c1ccccc1)N1CCCc2cc(NS(=O)(=O)CCOc3ccccc3)ccc21	nt	nt	nt	nt	35.0*
CCOc1ccc(CC(=O)Nc2nc3ccc4nc(SC)sc4c3s2)cc1	nt	nt	nt	nt	-2.0
O=C(NNC(=O)c1cc2ccccc2cc1O)NC1CCCCC1	-6.7	59.7*	-16.6	2.6	1.9
CCCN1CCCc2cc(CCNC(=O)OC)ccc21	nt	nt	nt	nt	64.0*
CC(=NNC(=S)N1CCN(c2ccccn2)CC1)c1nccs1	11.9	108.4*	-2.5	nt	92.0*
COc1ccc2cc(C#N)c(SCC(=O)Nc3nonc3C)nc2c1	21.8	0.0	-23.1	-1.1	-6.0
Cc1nc(Br)c(Br)n1Cc1ccccc1	-0.3	nt	nt	5.3	nt
COc1ccccc1C(=O)NC(=S)Nc1ccccc1N1CCCC1	nt	-0.9	-6.3	8.6	nt
SMILES	MazEF act	PfHsp40 yeast	PrP UTR inh	PrPC surface inh	PriA SSB inh
Cc1ccc(C)c(OCC(=O)Nc2cccc(S(=O)(=O)NC3=NCCCCC3)c2)c1	-0.7	0.1	-5.1	14.2	49.2*
O=C(OCc1ccccc1)c1ccc(NCc2cc(O)ccc2O)cc1	-22.4	1.3	-22.1	46.1*	0.8
O=C(Nc1ccccc1-c1nnc(SCc2ccccc2Cl)o1)c1ccccc1	-3.1	-1.0	-18.7	0.3	-6.0
CCOc1ccc(Cn2cc(F)c(=O)[nH]c2=O)cc1	-0.9	0.9	-5.3	7.1	-11.2
COC(=O)c1ccc(NC(=O)Cn2nc(-c3ccncc3)nc2SCC(=O)Nc2nccs2)cc1	55.6*	1.4	-3.0	-3.9	-0.4
CSc1ccc(S(=O)(=O)NC2CC3CCC2C3)cc1 (stereo not given)	9.7	77.9*	-14.3	11.7	-15.8
N#Cc1ccc(C(=O)NCC2(O)Cc3ccccc3C2)cc1	nt	nt	nt	nt	-1.0
N#Cc1c2ccc(OCC(=O)NCc3ccco3)cc2n2ccccc12	-7.9	-0.2	-9.1	-2.0	-19.8
C#CCN1CC(C)C(=NO)CC1C (stereo not given)	nt	nt	nt	nt	-16.8
Cc1ccccc1NC(=O)c1ccc(Nc2c([N+](=O)[O-])cc([N+](=O)[O-])c3ccccc23)cc1	8.3	-0.8	-21.2	-15.9	47.9*
COc1ccc(NC(=O)NNC(=O)c2cc3ccccc3cc2O)cc1	-5.7	90.2*	-32.7	-4.4	0.8
